Shown are actives, neighbours in structure and some others; about 19% of the full set was active somewhere.
DT40 TDP1 CPT – growth inhibition of DT40 Tdp1-/-;hTDP1 cells with camptothecin (screen for TDP1 inhibitors) | chicken DT40 Tdp1-/-;hTDP1 cells + 20 nM CPT, ATP luminescence, 48 h | AID 686979 | Potency, µM (top dose mostly 46.2 µM), without a hit: at the top dose activity change, negative = growth inhibition, most hits filed as inhibitors | actives 12% (n = 420,000); note: potency is the fitted concentration of half-maximal effect; nearly all actives have a fitted effect of over 55% in size
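Cell growth measured by CellTiter-Glo luminescence after a minimum 48 h, 37 C compound exposure with 20 nM CPT in Tdp1-knockout DT40 cells stably expressing hTDP1, seeded 400/well; qHTS titration format.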
IL1B secr inh – inflammasome signaling inhibition, IL-1 beta readout. activity change, % at 57.5 µM. AID 743279. THP-1 LPS/ATP IL-1B secretion, AlphaLISA, 16 h; active compounds read low. actives 4.7% (n = 360,000); in the data active = activity change below about -50%; inconclusive = mostly about -30% to -49%
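Secreted IL-1B measured by AlphaLISA bead assay after 16 h compound exposure of THP-1 cells; compounds (final up to 57.5 uM) added 1 h before LPS (250 ng/mL) and ATP (1.25 mM) stimulation; lower signal means less secretion.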
ELG1 repair inh – inhibitors of ELG1-dependent DNA repair in HEK293T cells; HEK293T ELG1-luciferase reporter, luminescence, 16 h; DNA damage induced by 5-fluorouridine; Potency, µM (top dose mostly 46.1 µM), for the others: at the highest dose activity change, negative = inhibition, most hits filed as inhibitors; actives 2.3% (n = 330,000); note: potency is the fitted concentration of half-maximal effect; nearly all actives have a fitted effect of over 55% in size
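Luminescence from the luciferase reporter, measured 30 min after ONE-Glo reagent at room temperature, was the read-out. Beforehand, 2,000 cells per well were exposed for 16 hr at 37 °C to 5-fluorouridine together with compound or vehicle.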
HT1080NT lethal – kills 2HG-producing HT-1080-NT fibrosarcoma cells. HT-1080-NT fibrosarcoma viability, CellTiter-Glo ATP luminescence, 48 h. Potency, µM (titrated, usually from 46.1 µM), without a hit: at the highest dose activity, negative = less viability, hits mostly cytotoxic. actives 1.6% (n = 360,000). AID 686970;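 note: NT is the 2HG producing partner of a matched IDH1 knockdown line; potency is the fitted concentration of half-maximal effect; 0% = DMSO-treated cells and -100% = media-only wells without cells; nearly all actives have a fitted effect of over 55% in size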
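Viability by CellTiter-Glo luminescence after 48 h compound exposure at 37C of HT-1080-NT cells (750/well, RPMI, 5% FBS). % activity scaled between DMSO wells and medium-only wells, then curve-fitted and categorized by curve class.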
HT1080 IDH1KD tx – kills HT-1080 cells with IDH1 knockdown | HT-1080 IDH1 knockdown viability, ATP luminescence, 48 h | Potency, µM (top dose mostly 46.1 µM), for inactives: at the highest dose activity, negative = toxicity, usual class: cytotoxic | actives 2% (n = 360,000);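 note: potency is the fitted concentration of half-maximal effect; 0% = DMSO wells and -100% = cell-free medium wells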
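IDH1KD HT-1080 cells, 750/well, RPMI + 5% FBS; compound pinned after 2 h settling; 48 h, 37 °C; CellTiter-Glo luminescence; % activity normalised to DMSO and no-cell wells; curves fitted, classed by r2 and efficacy.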
DT40 TDP1 no CPT – qHTS for Inhibitors of human tyrosyl-DNA phosphodiesterase 1 (TDP1): qHTS in cells in absence of CPT. DT40 Tdp1-/- hTDP1 cells, no CPT, ATP luminescence, 48 h. actives 15% (n = 420,000). AID 686978, 2013. Potency, µM (highest dose often 46.2 µM), for the others: at the top dose activity change, negative = growth inhibition, hits mostly inhibitors; note: potency is the fitted concentration of half-maximal effect; nearly all actives have a fitted effect of over 55% in size
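Readout: luminescence from CellTiter-Glo after 30 min in the dark at RT. Cells: DT40 Tdp1-/- with stable hTDP1, 400/well. Exposure: compounds alone, ≥48 hr, 37 °C.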
The depositor's hits bear a star; u = inconclusive; x = no result shown. Unless noted, calls come from the whole dose curve; as a rule, active = well fitted curve in the direction sought with a large enough effect; inconclusive = small, poorly fitted or top-dose-only effect, or another doubt; inactive = no such curve, though single readings can be large; an effect the other way counts as inactive or inconclusive. Unless noted, % is set by controls: 0 for no effect and ±100 for the full control effect.

SMILES | DT40 TDP1 CPT | IL1B secr inh | ELG1 repair inh | HT1080NT lethal | HT1080 IDH1KD tx | DT40 TDP1 no CPT
CCC(=O)N(Cc1cc2c(C)ccc(C)c2[nH]c1=O)C1CCCCC1 | u | -12 | 16% | -11% | -11% | 16µM*
CCN1CCN(c2c(/C=C3\SC(=S)N(Cc4ccco4)C3=O)c(C)c(C#N)c(=O)n2C)CC1 | u | 123 | 9% | 16µM* | u | 15µM*
Cc1ccc(S(=O)(=O)N(CC(=O)N2CCN(c3ccc(F)cc3)CC2)C2CCCCC2)cc1 | u | -3 | -23% | 2% | -9% | 21µM*
CC(=O)Oc1ccccc1C(=O)NC(C)CCc1ccccc1 (centres undefined) | -19% | -72* | u | -16% | -15% | u
Cc1cc(C)cc(N2C(=O)CC(c3ccccc3)CC2=O)c1 | -2% | 18 | 20% | 6% | 1% | 7%
O=C(Nc1ccc2c(c1)OCCO2)C(c1ccccc1F)n1c(=O)c(-c2cc3ccccc3[nH]2)nc2ccccc21 (centres undefined) | 15µM* | -8 | x | u | u | 18µM*
CCC1Sc2ccc(S(=O)(=O)CCC(=O)Nc3cc(C)ccn3)cc2NC1=O (centres undefined) | -1% | 13 | 0% | 2% | 1% | u
CC(C)C(NC(=O)c1c(F)cccc1F)C(=O)NCCc1ccc(S(N)(=O)=O)cc1 (centres undefined) | 3% | 18 | 13% | 12% | 16% | 10%
O=C(c1ccc(N2CCN(C3CC(=O)N(Cc4cccs4)C3=O)CC2)cc1)c1cccnc1 (centres undefined) | 16µM* | -4 | u | -17% | u | u
COCCNC(=O)c1cc2cc(Cl)cc(Cl)c2oc1=O | 3% | -6 | 14% | 25% | 4% | -3%
CN1CCN(C(=O)c2ccc3c(=O)n(Cc4ccc(Cl)cc4)c(=S)[nH]c3c2)CC1 | 21µM* | -1 | -7% | u | u | u
COc1ccc(C(=O)C2CCCN(Cc3cnc(N4CCOCC4)s3)C2)cc1F (centres undefined) | 3% | 35 | u | -26% | -15% | -20%
CC(C)c1ccc(C2c3c(oc4ccc(Cl)cc4c3=O)C(=O)N2CCCN2CCOCC2)cc1 (centres undefined) | 18µM* | x | x | x | x | u
CCC(C)Sc1ccc([C@H]2N[C@@](C)(C(=O)OC)[C@H]3C(=O)N(C)C(=O)[C@@H]23)cc1 (some centres undefined) | -29% | 17 | 25% | 10% | 8% | u
COc1ccc(Cn2c(C(=O)O)c(CNC3CCCC3)c3ccc(OC)cc32)cc1 | u | x | x | x | x | -29%
COc1ccc(-n2c(C)cc(C(=O)COc3ccc(C)nc3[N+](=O)[O-])c2C)cc1 | 5.2µM* | 13 | 18% | 8% | 3% | 3.7µM*
O=C(Nc1ccc(F)c(Cl)c1)C1Cc2c(-c3ccc(Cl)cc3)ccnc2O1 (centres undefined) | 16µM* | -16 | x | u | u | u
Cc1cccc(NNC(=O)C2CCC2)c1 | 5% | 7 | u | 7.3µM* | 7.3µM* | 0%
Cc1cc(O)c2c(c1)CC1C3CCC4CC(=O)CCC4(C)C3CC(=O)C21C (centres undefined) | 18µM* | 35 | x | -2% | 0% | 12µM*
N/C(=N\O)c1ccc(Cl)cc1Cl | 10% | -3 | 0% | 1% | -1% | 3%
c1ccc(CCNc2nc(-c3ccncc3)cs2)cc1 | u | -60* | u | -7% | -14% | u
CC12CCC(=O)N1C(C(=O)NCCN1C(=O)S/C(=C\c3ccc(F)cc3)C1=O)CS2 (centres undefined) | u | -63* | u | 1% | 2% | u
Cc1cccc(NC(=S)NC2CCCC2)c1 | u | 29 | 2% | 19% | 27% | 15µM*
CCc1ccc2nc(N(CCN(C)C)C(=O)c3ccc4ncsc4c3)sc2c1 | 0% | -76* | u | -27% | -1% | -26%
CC12CCC(C/C1=N\N=C1\NC(=O)/C(=C\c3cccc(Br)c3)S1)C2(C)C (centres undefined) | u | -68* | -9% | -16% | -23% | u
SMILES | DT40 TDP1 CPT | IL1B secr inh | ELG1 repair inh | HT1080NT lethal | HT1080 IDH1KD tx | DT40 TDP1 no CPT
CCOCCCNC(=O)Cn1ncc2c([nH]c3ccccc32)c1=O | -2% | x | x | x | x | -4%
COc1ccc2nc(-c3ccccc3)nc(SCC(=O)NCC3CCCO3)c2c1 (centres undefined) | 4% | -12 | u | -2% | 6% | u
CSc1nnc(Cn2c(=O)sc3ccccc32)n1-c1ccccc1C | u | -3 | x | 1% | 0% | 18µM*
CC(C)CC1C(=O)N(Cc2cn(CCC3OCCCO3)nn2)CCS(=O)(=O)N1Cc1ccc(-c2ccc(Cl)cc2)cc1 (centres undefined) | u | 39 | x | -7% | -27% | u
CSc1ccc(CCNC(=O)c2ccc(-n3c(C)cc4c3CCC(C)C4)cc2)cc1 (centres undefined) | 3% | x | x | x | x | -9%
N#Cc1cn(Cc2ccco2)c(=O)[nH]c1=O | 1% | 9 | x | 2% | -2% | -9%
CC(C)(C)c1ccc(C2Sc3ccccc3NC3=C2C(=O)c2ccccc23)cc1 (centres undefined) | 16µM* | x | x | x | x | u
CNC(=O)[C@H](Cc1c[nH]c2ccccc12)NC(=O)[C@@H](CC(=O)NO)CC(C)C | 22µM* | x | x | x | x | 31µM*
COc1cccc(Nc2ncc3nc(C)c(=O)n(Cc4cccs4)c3n2)c1 | -4% | x | x | x | x | 2%
Cc1cccc(NC(=O)C2CCCN(S(=O)(=O)c3cnc[nH]3)C2)c1C (centres undefined) | -24% | x | x | x | x | 1%
COC(=O)[C@]1(CC(C)C)N[C@H](c2ccc(-c3ccc(C(C)=O)cc3)cc2)[C@@H]2C(=O)N(C)C(=O)[C@@H]21 | -22% | 17 | u | 17% | 12% | u
CCOC(=O)c1sc(NC(=O)c2ccccc2OC)nc1C | 8.2µM* | -21 | u | -1% | -3% | u
COc1ccccc1-n1nnnc1SCC(=O)Nc1ccc(C)c(N)c1 | u | -5 | u | -11% | -8% | u
CC[C@H](C)[C@@H]1NC(=O)[C@@H](CC(C)C)NC(=O)[C@H](C(C)C)NC(=O)[C@H]2CSSC[C@H](NC1=O)C(=O)N2 | 0.065µM* | -116* | x | 0.46µM* | 0.52µM* | 0.033µM*
COc1cc(/C=N/NC(=O)c2ccncc2)cc(OC)c1OC | 14% | 23 | u | 17% | 7% | 18%
Oc1ccc(Nc2ccc3ccccc3c2)cc1 | 18µM* | u | x | -25% | u | 23µM*
Cc1ccc(OCC(=O)c2cc(C)n(Cc3cccs3)c2C)c([N+](=O)[O-])n1 | 6.5µM* | -22 | u | u | u | 5.8µM*
O=C(Nc1ccccc1)NC1CCCc2ccccc21 (centres undefined) | u | -12 | -15% | 9% | -2% | 18µM*
Cc1ccc(CCN2CC(C(=O)NC3CCC(C)CC3)CC2=O)cc1 (centres undefined) | -26% | 3 | x | -1% | 4% | u
CC1(C)CC(=O)c2cc(C(=O)Nc3ccc(Br)cc3)c(=O)[nH]c2C1 | -19% | x | x | x | x | -11%
OC(c1ccc(F)c(F)c1)c1ncc(-c2ccc(Cl)cc2)[nH]1 (centres undefined) | u | 22 | x | u | u | u
